In PubChem BioAssay (NCATS):
Results filed as inconclusive are left out. The source made the active and inactive calls. The call rests on the fitted dose curve; in most records, active means well fitted cell-killing curve with a large enough effect; inconclusive means small, poorly fitted or top-dose-only effect; inactive means no such curve, though single readings can be large or run the other way.

Assay: qHTS of pediatric cancer cell lines to identify multiple opportunities for drug repurposing: Primary screen for SK-N-MC cells (AID 1347093)
Details: SK-N-MC viability, CellTiter-Glo luminescence, 48 h; series mostly up to 46 µM
Outline: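 Metabolically active cells were quantified by ATP-dependent luminescence (CellTiter-Glo, 15 min at room temperature) following 48 h treatment. Cells had been plated at 500-1,000 per well and settled for 5 h beforehand.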
Potency means the concentration at half of the fitted maximal effect.

**Q.** Which Potency does the source give for `CCN1CCN(CC(=O)Nc2ccc(-c3cccc4c(=O)cc(N5CCOCC5)oc34)c3sc4ccccc4c23)CC1` here?
**A.** 590 nM (active)

**Q.** With `Cc1cc(Nc2cc(N3CCN(C)CC3)nc(Sc3ccc(NC(=O)C4CC4)cc3)n2)n[nH]1` as the compound, how does the Potency read?
**A.** 418 nM (active)

**Q.** With `COc1cc2ncn(-c3cc(OCc4ccccc4C(F)(F)F)c(C(N)=O)s3)c2cc1OC` as the compound, how does the Potency read?
**A.** 469 nM (active)

**Q.** Which Potency does the source give for `O=C(CCCCCCC(=O)Nc1ccc([C@H]2O[C@@H](CSc3nc(-c4ccccc4)c(-c4ccccc4)o3)C[C@@H](c3ccc(CO)cc3)O2)cc1)NO` here?
**A.** 8330 nM (active)

**Q.** Which Potency does the source give for `COC(=O)Nc1ccc(-c2nc(N3CCOCC3)c3cnn(C4CCN(Cc5cccnc5)CC4)c3n2)cc1` here?
**A.** 46.9 nM (active)

**Q.** Which Potency does the source give for `O=C(O)C1(Cc2cccc(Nc3nccs3)n2)CCC(Oc2cccc(Cl)c2F)CC1` (stereo unspecified) here?
**A.** 1660 nM (active)

**Q.** Which Potency does the source give for `CC(C)=CCCC(C)=CCCC(C)=CCSc1ccccc1C(=O)O` here?
**A.** 743 nM (active)

**Q.** With `COc1cc(-c2nn(C3CCC(N4CCN(C(C)=O)CC4)CC3)c3ncnc(N)c23)ccc1NC(=O)c1cc2ccccc2n1C` (stereo unspecified) as the compound, how does the Potency read?
**A.** 743 nM (active)

**Q.** Which Potency does the source give for `COc1cc(C(=O)N2CCC(N3CCN(C)CC3)CC2)ccc1Nc1ncc2c(n1)N(C)c1ccccc1C(=O)N2C` here?
**A.** 10500 nM (active)

**Q.** Which Potency does the source give for `NC1(Cc2ccc(Cl)cc2)CCN(c2ncnc3[nH]ccc23)CC1` here?
**A.** 3320 nM (active)

**Q.** For `COc1cccc(-c2ccc(NC(=O)C3=C(C(=O)O)CCC3)c(F)c2)c1`, which Potency is on record?
**A.** 1320 nM (active)
